# Laboratory results from PubChem BioAssay (Tox21).
# A number with no mark means an inactive call. Records with an inconclusive call do not appear. Entries that show only a call come without a potency. The source made the active and inactive calls. Unless noted, the call rests on the fitted dose curve.
# Columns and labels:
# [1] = qHTS assay to identify small molecule antagonists of the estrogen related receptor signaling pathway with the pleiotropic PPARgamma coactivator (PGC) from Tox21 10K library - cell viability counter screen (AID 1224840; active means well fitted cell-killing curve with a large enough effect in the repeat runs, not every such curve was filed as active; further: nearly all actives have a fitted effect of over 40% in size)
# Summary of the method: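 Cell viability is measured by CellTiter-Fluor fluorescence in PGC/ERR cells that receive compounds after a 6-hour attachment period and are then incubated 17.5 hours at 37 C.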
# [2] = qHTS assay to identify small molecule antagonists of the estrogen related receptor signaling pathway with the pleiotropic PPARgamma coactivator (PGC) from Tox21 10K library (AID 1224841; call rule not given here; further: actives are mostly falling curves and most rising ones were filed inactive; nearly all actives have a fitted effect of over 50% in size; further: potency means the concentration at half of the fitted maximal effect; on activity, negative = inhibition: series mostly up to about 92 µM)
# Summary of the method: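 Cells stably carrying the PGC/ERR reporter, seeded at 2,000 per well, received pin-transferred compounds 6 h post-plating. Exposure lasted 18 h at 37 C. Signal: One-Glo luminescence.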
# [3] = qHTS assay to identify small molecule agonists of the estrogen related receptor signaling pathway with the pleiotropic PPARgamma coactivator (PGC) from Tox21 10K library (AID 1224842; active means well fitted curve in the direction sought with a large enough effect in the repeat runs; an effect the other way counts as inactive or inconclusive; further: nearly all actives have a fitted effect of over 15% in size)
# Summary of the method: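 PGC/ERR reporter cells (NTP line) were seeded 2,000 per well, rested 6 h at 37 C/5% CO2, then pin-dosed with compounds in DMSO for 18 h at 37 C; luciferase read by One-Glo luminescence after 30 min at room temperature.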
# [4] = biological target: Thyrotropin receptor (Homo sapiens) (UniProt P16473); test: qHTS assay to identify small molecule agonists of the thyroid stimulating hormone receptor (TSHR) signaling pathway (AID 1224843); further: nearly all actives have a fitted effect of over 45% in size
# Thyrotropin receptor (Homo sapiens), sequence (P16473 whole entry, looked up): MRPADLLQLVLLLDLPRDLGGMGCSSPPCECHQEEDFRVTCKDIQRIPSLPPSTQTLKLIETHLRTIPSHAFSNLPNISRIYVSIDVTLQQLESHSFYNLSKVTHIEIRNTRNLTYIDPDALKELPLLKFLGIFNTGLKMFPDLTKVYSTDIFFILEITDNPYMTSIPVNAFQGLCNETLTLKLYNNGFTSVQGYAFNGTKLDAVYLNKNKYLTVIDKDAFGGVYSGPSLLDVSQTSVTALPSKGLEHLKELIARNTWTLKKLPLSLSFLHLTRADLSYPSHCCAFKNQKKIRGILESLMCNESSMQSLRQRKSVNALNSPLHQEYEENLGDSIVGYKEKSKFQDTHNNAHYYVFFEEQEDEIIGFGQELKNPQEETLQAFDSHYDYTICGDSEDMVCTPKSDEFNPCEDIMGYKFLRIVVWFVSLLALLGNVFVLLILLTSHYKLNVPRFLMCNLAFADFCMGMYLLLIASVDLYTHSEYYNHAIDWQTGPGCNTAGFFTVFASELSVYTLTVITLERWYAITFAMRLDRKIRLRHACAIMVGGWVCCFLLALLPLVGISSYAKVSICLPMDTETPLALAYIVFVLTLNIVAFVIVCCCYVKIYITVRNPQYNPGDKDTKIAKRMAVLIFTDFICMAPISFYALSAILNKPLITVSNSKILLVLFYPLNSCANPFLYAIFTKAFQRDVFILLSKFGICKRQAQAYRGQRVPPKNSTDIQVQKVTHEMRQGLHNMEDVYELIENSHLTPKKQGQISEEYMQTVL
# Summary of the method: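 Compounds are titrated over 15 concentrations, in triplicate, onto TSHR-HEK293 cells seeded at 800/well. Plates sit 30 min at room temperature before cAMP-d2 and anti-cAMP cryptate are added; signal is read after a further hour.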
# [5] = qHTS assay to identify small molecule agonists of the hypoxia (HIF-1) signaling pathway - cell viability counter screen (AID 1224844); further: nearly all actives have a fitted effect of over 50% in size
# Summary of the method: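 Viability counter screen: HRE-bla ME-180 cells plated 5 hrs before compound addition, treated 17 hrs at 37C and 5% CO2, then CellTiter-Glo added after the FRET reporter read; luminescence after 30 min.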
# [6] = qHTS assay to identify small molecule agonists of H2AX (AID 1224845; active means well fitted activation curve with a large enough effect in the signal ratio in the repeat runs, not every such curve was filed as active; the % refers to the signal ratio)
# Summary of the method: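 Wild-type CHO-K1 cells plated overnight, then exposed 3 hr at 37C to compounds at 15 concentrations (0.76% DMSO). Lysed, then HTRF anti-pH2AX(S139)-cryptate/anti-H2AX-d2 detection after 24 hr at room temperature; emissions 665 and 620 nm.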
# [7] = qHTS assay to identify small molecule agonists of the hypoxia (HIF-1) signaling pathway (AID 1224846; active means well fitted activation curve with a large enough effect in the signal ratio in the repeat runs, not every such curve was filed as active; the % refers to the signal ratio)
# Summary of the method: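 Agonist mode reporter screen. ME-180 cells stably expressing bla under HRE control received test compounds in DMSO for 17 hrs (37C, 5% CO2), and beta-lactamase activity was then detected with the CCF4-AM FRET substrate.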
# [8] = qHTS assay to identify small molecule antagonists of the estrogen related receptor (ERR) signaling pathway from Tox21 library (AID 1224848; active means well fitted curve in the direction sought with a large enough effect in the repeat runs; an effect the other way counts as inactive or inconclusive; further: nearly all actives have a fitted effect of over 50% in size; further: potency means the concentration at half of the fitted maximal effect)
# Summary of the method: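 First, 2,000 ERR cells per well were plated and held 6 h at 37 C/5% CO2. Next, compounds in DMSO were pinned in and left 18 h at 37 C. Finally, ONE-Glo was added and luminescence read after 30 min at room temperature.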
# [9] = qHTS assay to identify small molecule agonists of the estrogen related receptor (ERR) signaling pathway from Tox21 library (AID 1224849); further: nearly all actives have a fitted effect of over 15% in size
# Summary of the method: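 Quantitative HTS in agonist format: NTP ERR cell line, compounds transferred in DMSO after 6 h plating, 18 h incubation at 37 C, ONE-Glo luminescence endpoint.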
# [10] = qHTS assay to identify small molecule agonists of H2AX - cell viability counter screen (AID 1224847); further: top concentration of the series differs between compounds; nearly all actives have a fitted effect of over 30% in size
# Summary of the method: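 Quantitative HTS viability measurement: CHO-K1 wild-type cells in serum (10% FBS) medium, short 3 hr drug exposure at 37C with 0.76% DMSO, CellTiter-Glo luminescent detection.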
SMILES,outcome [1],Potency [2],outcome [3],outcome [4],outcome [5],outcome [6],outcome [7],Potency [8],outcome [9],Potency [10],"viability change, negative = cytotoxic [1]","activity, negative = inhibition [2]",activation [3],"activity change, negative = cytotoxicity [5]",activation (H2AX phosphorylation) [6],activation [7],"activity change, negative = cytotoxicity [10]","activity, negative = inhibition [8]","activity change, positive = activation [9]"
O=C(O)/C=C/c1ccccc1,inactive,inactive,inactive,inactive,inactive,inactive,inactive,inactive,inactive,,,,,,,,,,
CC(Cl)COP(=O)(OCC(C)Cl)OCC(C)Cl (stereo not given),inactive,inactive,inactive,inactive,inactive,inactive,inactive,inactive,inactive,inactive,,,,,,,,,
O=C1c2ccccc2-c2ccccc21,inactive,inactive,inactive,inactive,inactive,inactive,inactive,inactive,inactive,inactive,,,,,,,,,
Nc1ccc(C(=O)OCC(O)CO)cc1 (stereo not given),inactive,inactive,inactive,inactive,inactive,inactive,inactive,inactive,inactive,inactive,,,,,,,,,
FC(F)(F)c1ccc(Cl)cc1Cl,inactive,inactive,inactive,inactive,inactive,inactive,inactive,inactive,inactive,inactive,,,,,,,,,
CCCCCC1CCCC(=O)O1 (stereo not given),inactive,inactive,inactive,inactive,inactive,inactive,inactive,inactive,inactive,inactive,,,,,,,,,
CCCCCCCCOC(C)=O,inactive,inactive,inactive,inactive,inactive,inactive,inactive,inactive,inactive,inactive,,,,,,,,,
CCCCCCCCCCCCCCCCCCN(C)C,inactive,inactive,inactive,inactive,inactive,inactive,inactive,inactive,inactive,inactive,,,,,,,,,
NC(=O)NNC(N)=O,inactive,inactive,inactive,inactive,inactive,inactive,inactive,inactive,inactive,inactive,,,,,,,,,
CC(=O)OCCCc1ccccc1,inactive,inactive,inactive,inactive,inactive,inactive,inactive,inactive,inactive,inactive,,,,,,,,,
c1ccccc1,inactive,inactive,inactive,inactive,inactive,inactive,inactive,inactive,inactive,inactive,,,,,,,,,
CCCCCCCCCCCCCCCC(=O)NCCO,inactive,inactive,inactive,inactive,inactive,inactive,,inactive,inactive,inactive,,,,,,,,,
NC(=O)NC(=O)Cc1ccccc1,inactive,inactive,inactive,inactive,inactive,inactive,inactive,inactive,inactive,inactive,,,,,,,,,
OC[C@@H](O)[C@H](O)[C@@H](O)[C@@H](O)CO,inactive,inactive,inactive,inactive,inactive,inactive,inactive,inactive,inactive,inactive,,,,,,,,,
CCCCC(C)C(=O)O (stereo not given),inactive,inactive,inactive,inactive,inactive,inactive,inactive,inactive,inactive,inactive,,,,,,,,,
O=C(COCCOCCOCC(=O)Nc1c(I)cc(I)c(C(=O)O)c1I)Nc1c(I)cc(I)c(C(=O)O)c1I,inactive,inactive,inactive,inactive,inactive,inactive,inactive,inactive,inactive,inactive,,,,,,,,,
CC(=O)Nc1ncc([N+](=O)[O-])s1,inactive,inactive,inactive,inactive,inactive,inactive,inactive,inactive,,inactive,,,,,,,,,
Cc1ncc([N+](=O)[O-])n1CC(O)CCl (stereo not given),inactive,inactive,inactive,inactive,inactive,inactive,inactive,inactive,inactive,inactive,,,,,,,,,
CCCCCCCCCOCC1CO1 (stereo not given),inactive,inactive,inactive,inactive,inactive,inactive,inactive,inactive,inactive,inactive,,,,,,,,,
CCCCCCCCC(=O)OCC,inactive,inactive,inactive,inactive,inactive,inactive,inactive,inactive,inactive,inactive,,,,,,,,,
C=CCOC(=O)c1ccc(C(=O)OCC=C)c(C(=O)OCC=C)c1,inactive,inactive,inactive,inactive,inactive,inactive,inactive,inactive,inactive,inactive,,,,,,,,,
C[CH2][Ge]([Cl])([CH2]C)[CH2]C,inactive,inactive,inactive,inactive,inactive,inactive,inactive,inactive,inactive,inactive,,,,,,,,,
CCC1COC(=O)O1 (stereo not given),inactive,inactive,inactive,inactive,inactive,inactive,inactive,inactive,inactive,inactive,,,,,,,,,
CC(C)(c1ccc(Oc2ccc3c(c2)C(=O)OC3=O)cc1)c1ccc(Oc2ccc3c(c2)C(=O)OC3=O)cc1,inactive,inactive,inactive,inactive,inactive,inactive,inactive,inactive,inactive,inactive,,,,,,,,,

SMILES,outcome [1],Potency [2],outcome [3],outcome [4],outcome [5],outcome [6],outcome [7],Potency [8],outcome [9],Potency [10],"viability change, negative = cytotoxic [1]","activity, negative = inhibition [2]",activation [3],"activity change, negative = cytotoxicity [5]",activation (H2AX phosphorylation) [6],activation [7],"activity change, negative = cytotoxicity [10]","activity, negative = inhibition [8]","activity change, positive = activation [9]"
Cc1cccc(Nc2ccncc2S(=O)(=O)NC(=O)NC(C)C)c1,inactive,inactive,inactive,inactive,inactive,inactive,inactive,inactive,inactive,inactive,,,,,,,,,
C=C(C)C(=O)OC,inactive,inactive,inactive,inactive,inactive,inactive,inactive,inactive,inactive,inactive,,,,,,,,,
CC(=O)c1ccc2c(c1)CCCC2,inactive,inactive,inactive,inactive,inactive,inactive,inactive,inactive,inactive,inactive,,,,,,,,,
CCC(C)(C)C1CCC(=O)CC1,inactive,inactive,inactive,inactive,inactive,inactive,inactive,inactive,inactive,inactive,,,,,,,,,
Cc1cccc(NC(=S)N(C)C)c1,inactive,inactive,inactive,inactive,inactive,inactive,inactive,48.6 µM (active),inactive,,,,,,,,,,
C[C@@H]1C[C@H]2[C@@H]3C[C@H](F)C4=CC(=O)C=C[C@]4(C)[C@@]3(F)[C@@H](O)C[C@]2(C)[C@@]1(O)C(=O)CO,inactive,inactive,inactive,inactive,inactive,inactive,inactive,inactive,inactive,inactive,,,,,,,,,
NC(=O)C1(N2CCCCC2)CCN(CCCC(=O)c2ccc(F)cc2)CC1,inactive,inactive,inactive,inactive,inactive,inactive,inactive,inactive,inactive,inactive,,,,,,,,,
COc1cc(C=O)ccc1OC(=O)C(C)C,inactive,inactive,inactive,inactive,inactive,inactive,inactive,inactive,inactive,inactive,,,,,,,,,
COc1cccc2sc(N)nc12,inactive,inactive,inactive,inactive,inactive,inactive,inactive,inactive,inactive,inactive,,,,,,,,,
C=CCOCC(CO)(COCC=C)COCC=C,inactive,inactive,inactive,inactive,inactive,inactive,inactive,inactive,inactive,inactive,,,,,,,,,
CCc1nccnc1C,inactive,inactive,inactive,inactive,inactive,inactive,inactive,inactive,inactive,inactive,,,,,,,,,
CCCCOC(=O)C(C)OC(=O)CCC (stereo not given),inactive,inactive,inactive,inactive,inactive,inactive,inactive,inactive,inactive,inactive,,,,,,,,,
C=CCOc1c(Br)cc(C(C)(C)c2cc(Br)c(OCC=C)c(Br)c2)cc1Br,inactive,26.6 µM (active),inactive,inactive,inactive,inactive,inactive,29.9 µM (active),inactive,inactive,,,,,,,,,
Oc1ccccc1Cc1ccccc1O,inactive,inactive,inactive,,inactive,inactive,inactive,inactive,inactive,inactive,,,,,,,,,
CCCCOC(=O)C(=O)OCCCC,inactive,inactive,inactive,,inactive,inactive,inactive,inactive,inactive,inactive,,,,,,,,,
CCCCCN(CCCOC)C(=O)C(CCC(=O)O)NC(=O)c1ccc(Cl)c(Cl)c1 (stereo not given),inactive,inactive,inactive,,inactive,inactive,inactive,inactive,inactive,inactive,,,,,,,,,
Cc1ccccc1OCC1CO1 (stereo not given),inactive,inactive,inactive,,inactive,inactive,inactive,inactive,inactive,inactive,,,,,,,,,
O=CO,,,,,,,,,,,-0.178% [at 8.39 µM],4.47% [at 8.39 µM],-0.64% [at 8.39 µM],-0.151% [at 6.97 µM],0.0105% [at 14 µM],-0.756% [at 7.01 µM],0.103% [at 14 µM],-2.33% [at 8.39 µM],-1.2% [at 8.39 µM]
CC(=O)Nc1ccc(C)cc1,inactive,inactive,inactive,,inactive,inactive,inactive,inactive,inactive,inactive,,,,,,,,,
NS(=O)(=O)c1ccccc1OC(F)(F)F,inactive,inactive,inactive,,inactive,inactive,inactive,inactive,inactive,inactive,,,,,,,,,
Cc1ccccc1C,inactive,inactive,inactive,,inactive,inactive,inactive,inactive,inactive,inactive,,,,,,,,,
O=C(O)c1ccc(OCCN2CCCCC2)cc1,inactive,inactive,inactive,,inactive,inactive,inactive,inactive,inactive,inactive,,,,,,,,,
CC(C)C(=O)Nc1cccc(C(F)(F)F)c1,inactive,inactive,inactive,,inactive,inactive,inactive,inactive,inactive,inactive,,,,,,,,,
O=C(O)CCNC(=O)c1ccccc1,inactive,inactive,inactive,inactive,inactive,inactive,,inactive,inactive,inactive,,,,,,,,,
